Test results reported in PubChem BioAssay AID588795 (National Center for Advancing Translational Sciences (NCATS), 2011).
“And” between values parts separate entries of the source, which are not always exact repeats. Identical values can stand only once. Out of some 390,000 compounds screened, about 1,400 (0.36%) were called active. Roughly 2% stayed inconclusive and do not appear here. The entries come from a sample that favours actives as a whole. Values without a mark were called inactive. Calls come from the whole dose curve; as a rule, active = well fitted inhibition curve with a large enough effect; inconclusive = small, poorly fitted or top-dose-only effect; inactive = no such curve, though single readings can be large or run the other way.
% is set by controls: 0 for no effect and ±100 for the full control effect; potency is the fitted concentration of half-maximal effect.
Note: nearly all actives have a fitted effect of over 65% in size.

What follows are compounds tested against Flap endonuclease 1 (Homo sapiens) (UniProt P39748) (assay: qHTS Assay for the Inhibitors of Human Flap endonuclease 1 (FEN1).). Conditions: Recombinant FEN1 flap cleavage, fluorescence, 15 min; series mostly up to 114 µM; activity change, negative = inhibition: at the top concentration.
Sequence of Flap endonuclease 1 (Homo sapiens) (P39748 whole entry, looked up): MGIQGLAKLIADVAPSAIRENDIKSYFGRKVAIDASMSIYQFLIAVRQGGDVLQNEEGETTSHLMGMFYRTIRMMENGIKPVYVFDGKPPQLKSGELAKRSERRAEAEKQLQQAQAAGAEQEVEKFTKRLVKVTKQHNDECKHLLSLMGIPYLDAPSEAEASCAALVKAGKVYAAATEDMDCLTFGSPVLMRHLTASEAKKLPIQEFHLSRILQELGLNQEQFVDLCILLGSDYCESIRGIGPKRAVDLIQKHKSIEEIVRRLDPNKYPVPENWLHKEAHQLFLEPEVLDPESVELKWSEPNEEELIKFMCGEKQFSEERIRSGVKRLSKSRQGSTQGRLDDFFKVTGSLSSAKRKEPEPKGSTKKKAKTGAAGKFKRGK
Procedure, shortened: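 Compounds are tested as a concentration series against 10 nM FEN1; after a 15 min room-temperature preincubation, 50 nM substrate starts cleavage, with plate reads at 0 and 15 min. Normalized responses are fitted by a Hill equation.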
For `CCc1ccc(NC(=O)c2sc3nc4c(cc3c2N)CN(CC)CC4)cc1`, the “activity change, negative = inhibition” value was -7.99%. With `CN(C(=O)COC(=O)c1cc(-c2ccco2)nc2ccccc12)C1CCS(=O)(=O)C1` (centres undefined) the Potency was 50.1 µM (active). `O=c1[nH]c2ccccc2n2c(-c3ccccc3)nnc12` was tested, and the Potency was 79.4 µM (active) and 20 µM (active). For `Cc1cc(C)cc(NC(=O)CSc2nc(=O)n(CCN3CCOCC3)c3c2CCC3)c1`, the “activity change, negative = inhibition” value was -3.17%. With `COC(=O)c1ccccc1NS(=O)(=O)c1ccc2[nH]c(=O)[nH]c2c1` the “activity change, negative = inhibition” value was -6.85%. In the case of `CCN1CCN(c2ccc(/C=C/c3ccnc4ccccc34)cc2)CC1`, the “activity change, negative = inhibition” value is reported as -31.7%. In the case of `Oc1ccc(Br)cc1C1C=C(c2ccc3c(c2)OCO3)NC(c2ccc(Cl)cc2)N1` (centres undefined), the “activity change, negative = inhibition” value is reported as -18%. With `S=c1[nH]nc(-c2cc(-c3ccccc3)n[nH]2)n1/N=C/c1c2ccccc2cc2ccccc12` the Potency was 39.8 µM (active). With `CCOC(=O)C1Nc2ccc(C(F)(F)F)cc2C2C=CCC12` (centres undefined) the “activity change, negative = inhibition” value was -23.5%. For `NS(=O)(=O)c1ccc(NC(=O)CSc2nnc3c(n2)[nH]c2ccccc23)cc1`, the “activity change, negative = inhibition” value was 11.1%. In the case of `O=C(O)c1c(Br)c(Br)c(Br)c(Br)c1C1c2ccc(O)cc2Oc2cc(O)ccc21`, the Potency is reported as 3.98 µM (active). For `Cc1sc2nc(CSCC(=O)NC3CCCCC3)[nH]c(=O)c2c1C`, the “activity change, negative = inhibition” value was -2.42%. `COc1cccc2c1C(=O)c1c(O)c3c(c(O)c1C2=O)CC(O)(C(C)=NNC(=O)c1ccc(Cl)c(Cl)c1)CC3OC1CC(N)C(O)C(C)O1` (centres undefined) was tested, and the Potency was 44.7 µM (active). `CN(C)Cc1cn(-c2ccccc2)nc1-c1ccccc1` was tested, and the “activity change, negative = inhibition” value was -15.4%. `CN(C)c1cccc2ccccc12` was tested, and the “activity change, negative = inhibition” value was 1.97%. With `COc1ccc(/C=C/c2ccnc3ccccc23)cc1OC` the “activity change, negative = inhibition” value was -27.7%. For `CS(=O)c1ccc(/C=C2\C=Cc3ccccc32)cc1` (centres undefined), the “activity change, negative = inhibition” value was 1.4%. `O=S(=O)(c1cccc(C(F)(F)F)c1)N1CCN(c2nc(-c3cccs3)nc3ccccc23)CC1` was tested, and the “activity change, negative = inhibition” value was -7.49%. For `Oc1ccc(Cl)cc1C1C=C(c2ccc3c(c2)OCO3)NC(c2ccc(F)c(Br)c2)N1` (centres undefined), the “activity change, negative = inhibition” value was -12.7%. `C#CCOCCOCCOCCNc1nc(N2CCN(C(=O)Cn3cc(CCO)nn3)CC2)nc(N2CCN(C(=O)[C@H](CCCCN)n3cc(CCCC)nn3)CC2)n1` was tested, and the “activity change, negative = inhibition” value was 16.4%. With `CCOc1ccc(NC(=O)CSc2nnc3c(n2)[nH]c2ccc(S(=O)(=O)N4CCOCC4)cc23)cc1` the “activity change, negative = inhibition” value was -18%. With `O=c1cc(-c2ccccc2)n2c(SCc3ccccc3)nnc2[nH]1` the “activity change, negative = inhibition” value was -5.27%. In the case of `Cn1cccc1/C=C1\SC(=S)N(NC(=O)c2ccc(Cl)cc2)C1=O`, the “activity change, negative = inhibition” value is reported as 3.67%. In the case of `C=CCn1c(=S)[nH]c2scc(-c3ccco3)c2c1=O`, the Potency is reported as 39.8 µM (active). `O=C1C(Cl)=C(Oc2ccccc2)C(=O)c2ccccc21` was tested, and the Potency was 56.2 µM (active). `Cc1ccc(-c2nnc(SCC(=O)NCc3ccccc3)nc2-c2ccc(C)cc2)cc1` was tested, and the “activity change, negative = inhibition” value was -14.6%. In the case of `Nc1nc(N)c(N=O)c(N)n1`, the “activity change, negative = inhibition” value is reported as -13.9%. With `CC1(OC(=O)C2CCCC2)C(=O)C=C2C=C(c3ccc(C#N)cc3)OC=C2C1=O` (centres undefined) the Potency was 20 µM (active). In the case of `Brc1cccc[n+]1Cc1cccc(C[n+]2ccccc2Br)c1`, the “activity change, negative = inhibition” value is reported as -22.5%. `CC(C)(C)OC(=O)N(Cc1ccco1)S(=O)(=O)c1ccccc1Br` was tested, and the “activity change, negative = inhibition” value was -3.86%. In the case of `Cc1ccc(S(=O)(=O)N2CCN(c3nc(-n4cnc5ccccc54)nc4ccccc34)CC2)cc1`, the “activity change, negative = inhibition” value is reported as -4.02%. `CC1CCCN(C(=O)c2cc(-c3ccco3)nc3ccccc23)C1` (centres undefined) was tested, and the “activity change, negative = inhibition” value was 3.33%. `O=[N+]([O-])c1ccc(S(=O)(=O)N2CCN(c3nc(-c4ccccc4)nc4ccccc34)CC2)cc1` was tested, and the “activity change, negative = inhibition” value was -12.2%. With `COc1ccc(CN(Cc2ccccc2)C(=O)c2ccc(O)cc2)cc1COc1ccc(NC(C)=O)cc1` the “activity change, negative = inhibition” value was -4.6%. For `CCOc1cccc2c1N[C@@H](c1ccc(C(=O)O)cc1)[C@H]1CC=C[C@@H]21`, the Potency was 14.1 µM (active). `ClC/C=C/C[n+]1ccccc1Cl` was tested, and the “activity change, negative = inhibition” value was -1.32%. In the case of `Cc1cc[n+](C2CCCCC2)cc1`, the “activity change, negative = inhibition” value is reported as 1.59%. In the case of `CN(C)c1ccc(/C=C/c2sc3ccccc3[n+]2C)cc1`, the Potency is reported as 50.1 µM (active). `CCOC(=O)N1CCN(C(=O)CNC(=O)Cc2ccc(Cl)cc2)CC1` was tested, and the “activity change, negative = inhibition” value was -3.43%. With `Fc1ccc(-c2ccc(NCCN3CCOCC3)nn2)cc1` the “activity change, negative = inhibition” value was 18.6%. `O=[N+]([O-])c1c(NCCO)cc(Sc2nc3ccccc3s2)c2nonc12` was tested, and the Potency was 44.7 µM (active). In the case of `C[N+]1(CC(=O)c2cccs2)CCOCC1`, the “activity change, negative = inhibition” value is reported as -17.5%. In the case of `O=C1NC(c2ccc(-c3ccccc3[N+](=O)[O-])o2)C(C(=O)c2ccc(Cl)cc2)C(O)(C(F)(F)F)N1` (centres undefined), the “activity change, negative = inhibition” value is reported as -22.5%. In the case of `COc1ccc(Cl)cc1NC(=O)CCn1c(=O)c2cccn2c2ccccc21`, the “activity change, negative = inhibition” value is reported as 1.92%. With `O=S(=O)(Nc1cccc2cccnc12)c1cccc2cccnc12` the “activity change, negative = inhibition” value was 2.67%. `N#Cc1ccc[n+](CC(=O)c2ccc(F)cc2)c1` was tested, and the “activity change, negative = inhibition” value was 17%. `COC(=O)c1ccc2c(c1)N(CC(=O)Nc1ccc(C)c(C)c1)C(=O)c1ccccc1S2` was tested, and the “activity change, negative = inhibition” value was 7.24%. For `CC(C)(C)n1ncc2c(=O)n(Cc3ccc(C(=O)c4ccccc4)cc3)cnc21`, the “activity change, negative = inhibition” value was 6.55%. For `Brc1nc2ncnc(NCc3ccco3)c2[nH]1`, the “activity change, negative = inhibition” value was -16.5%. With `O=C(Nc1ccccc1)c1ccccc1OCc1ccccc1` the “activity change, negative = inhibition” value was -4.93%. In the case of `O=C(CN1C(=O)c2cccc3cccc(c23)C1=O)N1CCCCC1`, the “activity change, negative = inhibition” value is reported as -12.2%. With `C(=Nc1ccc(/C=C/c2ccnc3ccccc23)cc1)c1cc2c3c(c1)CCCN3CCC2` the “activity change, negative = inhibition” value was -9.3%. With `COc1cc2[nH]c(C)c(CCN3CCN(c4ccccc4)CC3)c2cc1OC` the “activity change, negative = inhibition” value was -3.35%. With `OC(CBr)C[n+]1cccc2cc(Br)ccc21` (centres undefined) the “activity change, negative = inhibition” value was 12.1%. For `CN(CCOc1ccccc1)C(=O)c1cc(-c2ccco2)nc2ccccc12`, the “activity change, negative = inhibition” value was 6.29%. In the case of `CN1CCN(c2oc(-c3ccc(COc4ccc(Cl)cc4)o3)nc2C#N)CC1`, the “activity change, negative = inhibition” value is reported as -18.9%. `CN(Cc1ccccc1)c1ccc(/C=C/c2ccnc3ccccc23)cc1` was tested, and the “activity change, negative = inhibition” value was -3.17%. For `O=C(NCCc1ccccc1)c1ccc2c(c1)N(Cc1ccccc1)C(=O)c1ccccc1S2(=O)=O`, the “activity change, negative = inhibition” value was -10.8%. For `Cc1ccc(/C=C(\C#N)C(=O)Nc2cc(C)ccc2C)cc1`, the “activity change, negative = inhibition” value was 16.1%.
